Assay outcomes deposited in PubChem BioAssay by several laboratories.
SKKanGAS inh – SKKanGAS growth inhibition; inhibition, % at 7.5 µM; AID 1662; S. pyogenes SKKanGAS, kanamycin growth, BacTiter-Glo, 6 h; 300,000 compounds, 1.3% hits;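 active = mean replicate score, as percent of positive control median, at least 50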;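 note: strain carries kanamycin resistance gene driven by streptokinase promoter and grows in 40 µg/ml kanamycin; loss of luminescence reflects streptokinase promoter inhibition or plain growth inhibition; 0% = median of DMSO wells and 100% = positive control at its reference dose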
Rtt109 HAT inh – blocks Candida albicans Rtt109/Vps75 acetyltransferase activity. purified Rtt109/Vps75, ThioGlo CoA-SH fluorescence, 4 h. inhibition, % at 34.9 µM. 330,000 compounds, 0.16% hits;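 active = inhibition of at least 50% in every replicate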
WT yeast gro inh – growth inhibition of WT yeast, mitochondrial fusion screen; 190,000 compounds, 2.1% hits; mitochondrial fusion phenotypic screen, WT strain; inhibition, % at 10 µM; in the data active = inhibition above about 58%; tested in S. cerevisiae
PHOSPHO1 inh – blocks human PHOSPHO1 phosphatase activity; Q8TCT1; recombinant PHOSPHO1, absorbance phosphatase assay; inhibition, % at 13.3 µM; 290,000 compounds, 1.1% hits; in the data active = inhibition above about 60%
Target sequence (Q8TCT1 whole entry, looked up): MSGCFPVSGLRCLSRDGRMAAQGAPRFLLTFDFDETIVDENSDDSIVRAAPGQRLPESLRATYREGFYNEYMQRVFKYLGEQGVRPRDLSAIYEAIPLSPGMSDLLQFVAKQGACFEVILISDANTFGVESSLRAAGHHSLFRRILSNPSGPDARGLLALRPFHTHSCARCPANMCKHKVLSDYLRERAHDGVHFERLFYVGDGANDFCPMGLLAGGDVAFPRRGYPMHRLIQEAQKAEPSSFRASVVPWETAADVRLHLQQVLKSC
Platelet DG rel – modulates dense granule release in human platelets; human platelet-rich plasma, SFLLRN dense granule ATP release, luminescence; 300,000 compounds, 0.22% hits; inhibition, %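 (compounds screened at 7.5 µM in platelet-rich plasma)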; AID 1663;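 active = mean replicate score, as percent of positive control, at or above 50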
TPT1 inhibitor – C. albicans TPT1 enzyme inhibition. recombinant caTPT1, FP RNA substrate dephosphorylation. inhibition, % at 5 µM. 300,000 compounds, 0.81% hits;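 active = inhibition above the mean of all tested compounds plus 3 SD, set per screening campaign, cut at about 24% in these data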;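 note: plate controls were DMSO alone for no effect and ferristatin control at 100 nM for full effect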
Starred values were filed as active, the others as inactive; ? = inconclusive; nt = not tested or not shown. An excerpt weighted towards active compounds, which were near 3.9% of everything screened.

SMILES	SKKanGAS inh	Rtt109 HAT inh	WT yeast gro inh	PHOSPHO1 inh	Platelet DG rel	TPT1 inhibitor
c1ccc(NC2=Nc3cccc4cccc2c34)cc1	19.5	0.9	25.8	-19.6	12.6	14.1
Cc1nc(-c2ccc3c(c2)CCC(=O)N3)cs1	-2.5	5.5	nt	20.3	-4.9	4.4
CC1CCCN(C(=O)c2ccc3c(=O)n(C4CCCC4)c(=S)[nH]c3c2)C1 (centres undefined)	7.3	-1.4	97.7	-5.1	-0.3	0.9
COc1ccc(/C=C/C(=O)NC(=S)NNC(=O)c2cccnc2)cc1OC	18.8	1.9	8.1	20.2	6.8	2.5
Cc1nn2c(CN(C(=O)COc3ccccc3)c3ccccc3)nnc2c2ccccc12	4.3	-4.4	-9.5	-4.4	-32.6	-2.6
Cc1ccc(NC(=O)Nc2nnc(-c3ccncc3)s2)cc1C	24.4	-2.8	-9.8	-14.7	-3.7	-0.2
O=C(COc1ccc(Cl)cc1Cl)NNC(=S)NCc1ccco1	-0.5	2.7	75.8*	-7.1	-2.2	-0.2
CC1=Nc2ccccc2/C1=C\c1sc(Nc2ccc(C)cc2)nc1O	37.4	0.5	60.8*	-7.4	1.0	6.1
COc1cccc(N2C(=O)C(c3ccccc3)=C(c3nc4ccccc4s3)C2NC(C)=O)c1 (centres undefined)	10.5	7.8	70.5*	3.0	5.1	3.0
CC(Oc1ccccc1)C(=O)N1CCC2(CC1)CC(=O)c1ccccc1O2 (centres undefined)	-11.1	12.4	nt	nt	-21.0	-1.1
CC1CCCN(CC(=O)Nc2ccc(S(=O)(=O)NC3CCCCC3)cc2)C1 (centres undefined)	-1.6	15.3	98.5*	24.7	-0.9	-1.6
CCOc1ccc(-c2[nH]ncc2Oc2ccccc2OC)c(O)c1	13.4	3.6	32.1	-7.4	0.0	-0.7
COc1ccc(/C=C/C(=O)NC(=S)NCc2ccccc2)cc1OC	-1.1	21.1	nt	-3.1	-51.2	-3.0
COc1ccccc1C(=O)Nc1ccc(C2=NNC(=O)CC2C)cc1 (centres undefined)	3.2	-6.6	-2.2	3.8	87.6*	-0.4
COc1cc(-c2c(C#N)c(N)nc3c2c(C)nn3-c2ccc(C)c(C)c2)cc(OC)c1OC	50.2*	9.0	15.1	18.2	-0.9	6.1
CC#Cc1cc2c(cc1O)CCC1C2CCC2(C)C(O)CCC12 (centres undefined)	nt	3.3	nt	nt	nt	nt
Cc1ccsc1C(=O)OCc1csc(-c2ccccc2)n1	-4.1	-6.8	67.0*	20.0	-7.0	-8.3
CCCSc1nc(-n2ncc(C#N)c2N)c2c3c(sc2n1)CCC(C)C3 (centres undefined)	25.9	-0.9	64.3*	4.8	-7.9	2.4
Cc1cc(C(=O)N/N=C/c2ccc([N+](=O)[O-])s2)n[nH]1	108.6*	-2.2	nt	7.8	-16.9	-6.7
CCOc1ccc(Cl)cc1S(=O)(=O)N1CCN(c2ccc(C)c(C)c2)CC1	-6.8	3.1	27.8	16.2	5.9	-3.9
CCCC(C)C(=O)Nc1nc(C)c(-c2csc(Nc3cc(Cl)ccc3C)n2)s1 (centres undefined)	23.9	1.9	-3.4	74.3*	5.6	3.0
Cn1c(SCC(=O)N/N=C/C=C\c2ccco2)nc2ccccc21	-6.7	-9.8	-20.1	73.4*	-7.2	2.7
CCOc1ccc(-c2nnc(NC(=O)Cc3cc(OC)c(OC)c(OC)c3)o2)cc1	-2.2	-3.4	nt	24.1	-5.8	-6.3
Cn1c(SCCCC(=O)c2ccccc2)nnc1-c1ccncc1	-10.3	11.2	-2.7	68.0*	13.2	-5.0
COc1cc(O)ccc1/C=N/NC(=O)c1ccc([N+](=O)[O-])cc1	-5.3	2.7	-9.0	15.5	-4.9	-9.4
CCCCCC(=O)Nc1nc(C)c(-c2csc(Nc3ccc(Cl)cc3)n2)s1	16.8	3.2	51.6	-143.4	8.9	5.5
Oc1ccc(Br)cc1/C=N/Nc1nc(N2CCCCC2)nc(N2CCOCC2)n1	?	nt	50.1	19.9	-6.7	0.3
COc1ccc(-c2oc3cc(O)c(OC)c(O)c3c(=O)c2OC)cc1O	nt	0.0	nt	nt	nt	nt
O=C(C1CCCCC1)N1CCC(c2nc3c(nnn3Cc3c(F)cccc3Cl)c(=O)[nH]2)CC1	67.8*	25.8	-8.3	-3.3	5.2	-6.7
